Reference: the supplement of paper PMC13172266
Where a name gives a salt, the structure may show the parent alone.

What was measured:
Assay in all cases: cell proliferation relative to vehicle (% of vehicle); higher = less growth inhibition
Settings in all cases: 72 h
[1] = test system: U2932 TK216-resistant clone 2
Method in brief: (§1)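 A targeted inhibitor library of 348 compounds was tested on the ABC-DLBCL line U2932, both parental and two clones made resistant to an ETS-targeting agent by repeated exposure over almost a year. Cells were grown at 37°C and 5% CO2 in medium with 10% FBS, then treated at 500 nM or 50 nM for 72 h. MTT was added for 4 h, stopped with 25% SDS, and absorbance was read on a Cytation 3. Proliferation is reported as percent of proliferating cells relative to vehicle (DMSO).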

[2] = test system: U2932 TK216-resistant clone 3
Method in brief: as §1

U2932 parental = test system: U2932 parental
Method in brief: as §1

Row | SMILES | cell proliferation ([1]; 50 nM) | cell proliferation ([1]; 500 nM) | cell proliferation ([2]; 50 nM) | cell proliferation ([2]; 500 nM) | cell proliferation (U2932 parental; 50 nM) | cell proliferation (U2932 parental; 500 nM)
1 | C[C@]12C=CC(=O)C=C1CC[C@@H]1[C@@H]2C(=O)C[C@@]2(C)[C@H]1CC[C@]2(O)C(=O)CO [Prednisone] | 95.3 | 94.8 | 105 | 102 | 97.3 | 100
2 | CC(C)c1onc(-c2c(Cl)cccc2Cl)c1COc1ccc(/C=C/c2cccc(C(=O)O)c2)c(Cl)c1 | 105 | 112 | 104 | 105 | 108 | 111
3 | NC(=O)c1ccc(N(C(N)=O)c2c(F)cccc2F)nc1-c1ccc(F)cc1F | 106 | 100 | 108 | 99.3 | 99.3 | 98.7
4 | CO[C@H]1C[C@@H]2CC[C@@H](C)[C@@](O)(O2)C(=O)C(=O)N2CCCC[C@H]2C(=O)O[C@H]([C@H](C)C[C@@H]2CC[C@@H](OC(=O)C(C)(CO)CO)[C@H](OC)C2)CC(=O)[C@H](C)/C=C(\C)[C@@H](O)[C@@H](OC)C(=O)[C@H](C)C[C@H](C)/C=C/C=C/C=C/1C | 68.3 | 64.8 | 65 | 65.1 | 59.6 | 58.9
5 | COc1ccccc1OCC(O)CN1CCN(CC(=O)Nc2c(C)cccc2C)CC1 (stereo not drawn) [Ranolazine] | 97.6 | 91.3 | 95 | 101 | 106 | 99.1
6 | CCOc1ccc(Cc2cc([C@@H]3O[C@H](CO)[C@@H](O)[C@H](O)[C@H]3O)ccc2Cl)cc1 [Dapagliflozin] | 103 | 103 | 101 | 107 | 103 | 96.2
7 | CCCS(=O)(=O)Nc1ccc(F)c(C(=O)c2c[nH]c3ncc(Cl)cc23)c1F | 99.4 | 97.3 | 106 | 106 | 95.1 | 95.6
8 | CN(NC(=O)CC(=O)NN(C)C(=S)c1ccccc1)C(=S)c1ccccc1 [Elesclomol (STA-4783)] | 0.164 | -0.212 | -0.901 | -3.67 | 0.103 | -1.37
9 | Nc1nccc2c1ncn2C1C=C(CO)C(O)C1O (stereo not drawn) [3-Deazaneplanocin A (DZNeP)] | 103 | 86.2 | 102 | 82.1 | 98.1 | 81.5
10 | Oc1cc(O)cc(/C=C/c2ccc(O)c(O)c2)c1 [Piceatannol] | 97.8 | 99.7 | 97.6 | 100 | 98.7 | 94
11 | CS(=O)(=O)c1ccc(C(=O)Nc2ccc(Cl)c(-c3ccccn3)c2)c(Cl)c1 [Vismodegib (GDC-0449)] | 106 | 108 | 108 | 113 | 98.2 | 103
12 | NC(=O)c1ncn([C@@H]2O[C@H](CO)[C@@H](O)[C@H]2O)c1N [Acadesine] | 88.9 | 94.5 | 98.7 | 98.1 | 102 | 98.4
13 | COc1cc2ncnc(Oc3ccc(CC(=O)Nc4cnn(C(C)C)c4)cc3)c2cc1OC | 100 | 104 | 104 | 98.5 | 97.7 | 95.7
14 | Cc1cc([C@@H](C)Nc2ccccc2C(=O)O)c2nc(N3CCOCC3)cc(=O)n2c1 | 107 | 95 | 103 | 95.3 | 99.9 | 101
15 | O=S(=O)(O)CCS [Mesna] | 110 | 116 | 101 | 103 | 95.4 | 103
16 | CO[C@@H](C)Cn1c(=O)n(C)c2cnc3ccc(-c4cncc(C(C)(C)O)c4)cc3c21 | 79.1 | 23.8 | 79.2 | 30.9 | 80.4 | 33.6
17 | Cc1cc(NC(=O)c2cccc(NC(=O)/C=C/CN(C)C)c2)ccc1Nc1nccc(-c2cccnc2)n1 | 99.5 | 106 | 108 | 116 | 96.8 | 103
18 | COc1ccc(F)c(F)c1C(=O)c1cnc(NC2CCN(S(C)(=O)=O)CC2)nc1N | 92 | 53.5 | 89.4 | 66.7 | 90.5 | 63.3
19 | CC(C)N(C[C@H]1O[C@@H](n2cnc3c(N)ncnc32)[C@H](O)[C@@H]1O)[C@H]1C[C@@H](CCc2nc3cc(C(C)(C)C)ccc3[nH]2)C1 | 98.8 | 91.9 | 97.2 | 91.6 | 101 | 95.4
20 | Cn1cc(C2=C(c3ccc(Cl)cc3Cl)C(=O)NC2=O)c2ccccc21 | 105 | 96.2 | 105 | 108 | 97.8 | 100
21 | O=C(NC[C@H](O)CO)c1ccncc1Nc1ccc(I)cc1F | 91 | 88.5 | 95.7 | 94.7 | 92.2 | 89.5
22 | Cn1cc(/C=C2\C(=O)Nc3cccnc32)c2ccccc21 | 102 | 105 | 106 | 105 | 97.2 | 90
23 | CC(C)c1cc(-c2n[nH]c(=O)n2-c2ccc3c(ccn3C)c2)c(O)cc1O [Ganetespib (STA-9090)] | 6.02 | 4.07 | 23.7 | 19.8 | 4.55 | 5.59
24 | Cc1cc(Nc2nc(N[C@@H](C)c3ncc(F)cn3)ncc2Cl)[nH]n1 | 116 | 108 | 105 | 117 | 96.7 | 91.5

Row | SMILES | cell proliferation ([1]; 50 nM) | cell proliferation ([1]; 500 nM) | cell proliferation ([2]; 50 nM) | cell proliferation ([2]; 500 nM) | cell proliferation (U2932 parental; 50 nM) | cell proliferation (U2932 parental; 500 nM)
25 | CC(C)(C)c1nc(-c2cccc(NS(=O)(=O)c3c(F)cccc3F)c2F)c(-c2ccnc(N)n2)s1 | 111 | 101 | 106 | 110 | 101 | 93
26 | COc1ccc(-n2c(SCCCN3C(=O)c4cccc5cccc(c45)C3=O)nnc2-c2ccncc2)cc1 | 106 | 97.3 | 104 | 99.4 | 94.3 | 94.5
27 | Cc1nnc(C(C)C)n1C1C[C@H]2CC[C@@H](C1)N2CC[C@H](NC(=O)C1CCC(F)(F)CC1)c1ccccc1 (stereo in doubt) [Maraviroc] | 107 | 99.6 | 96 | 101 | 88 | 89.6
28 | O=C(O)c1ccc(O)c2ncccc12 | 104 | 107 | 101 | 99.2 | 106 | 105
29 | O=C(Nc1ccc(OC(F)(F)F)cc1)c1sccc1NCc1ccnc2ccccc12 | 105 | 101 | 105 | 109 | 100 | 98.9
30 | CN(C)CCOc1ccc(-c2nc(-c3ccncc3)c(-c3ccc4c(c3)CC/C4=N\O)[nH]2)cc1 | 93.3 | 89.5 | 96.6 | 97.4 | 93.3 | 94.8
31 | CCCCc1nc2cc(/C=C/C(=O)NO)ccc2n1CCN(CC)CC [Pracinostat (SB939)] | 107 | 54 | 89.2 | 64.4 | 91.7 | 50.1
32 | CCC[C@H](Nc1nc(-c2ccc(NC(=O)NCC)c(OC)c2)ncc1C)c1cccnc1 [CYT997 (Lexibulin)] | 10.1 | 9.29 | 8 | 12.1 | 10.4 | 14.3
33 | O=C(NOCC1CC1)c1ccc(F)c(F)c1Nc1ccc(I)cc1Cl | 102 | 90.6 | 98.5 | 90.8 | 96.2 | 95.7
34 | CC/C(=C(\c1ccccc1)c1ccc(OCCN(C)C)cc1)c1ccccc1 [Tamoxifen Citrate] | 98.9 | 89.7 | 89 | 86.3 | 82.1 | 79.1
35 | COc1cc(Nc2ncc3c(n2)-c2ccc(Cl)cc2C(c2c(F)cccc2OC)=NC3)ccc1C(=O)O [Alisertib (MLN8237)] | 73.6 | 79.3 | 61.8 | 72.8 | 52.2 | 53.2
36 | CCN(CC)CCCC(C)Nc1ccnc2cc(Cl)ccc12 (stereo not drawn) [Chloroquine Phosphate] | 98.7 | 104 | 116 | 111 | 94.1 | 99.2
37 | CC1(C)CCC(CN2CCN(c3ccc(C(=O)NS(=O)(=O)c4ccc(NCC5CCOCC5)c([N+](=O)[O-])c4)c(Oc4cnc5[nH]ccc5c4)c3)CC2)=C(c2ccc(Cl)cc2)C1 | 74.5 | 29.9 | 84.4 | 35.1 | 90.7 | 66.9
38 | CCCS(=O)(=O)Nc1ccc(F)c(C(=O)c2c[nH]c3ncc(-c4ccc(Cl)cc4)cc23)c1F [Vemurafenib (PLX4032, RG7204)] | 106 | 110 | 101 | 108 | 101 | 100
39 | CCCC(CCC)C(=O)O [Valproic acid sodium salt (Sodium valproate)] | 98.2 | 101 | 103 | 94.2 | 106 | 97.6
40 | CC(C)NCCCn1c(Sc2cc3c(cc2I)OCO3)nc2c(N)ncnc21 | 113 | 6.42 | 105 | 31.6 | 112 | 6.73
41 | NC(=O)Nc1sc(-c2ccc(F)cc2)cc1C(N)=O | 109 | 92.7 | 106 | 102 | 104 | 99.5
42 | O=C(c1cc(Cc2n[nH]c(=O)c3ccccc23)ccc1F)N1CCN(C(=O)C2CC2)CC1 | 103 | 99.3 | 103 | 103 | 99.6 | 94.9
43 | CCN(c1cc(-c2ccc(CN3CCOCC3)cc2)cc(C(=O)NCc2c(C)cc(C)[nH]c2=O)c1C)C1CCOCC1 | 92.4 | 80.1 | 96.4 | 87.6 | 89.5 | 82.5
44 | CO[C@H]1C[C@@H]2CC[C@@H](C)[C@@](O)(O2)C(=O)C(=O)N2CCCC[C@H]2C(=O)O[C@H]([C@H](C)C[C@@H]2CC[C@@H](O)[C@H](OC)C2)CC(=O)[C@H](C)/C=C(\C)[C@@H](O)[C@@H](OC)C(=O)[C@H](C)C[C@H](C)/C=C/C=C/C=C/1C [Rapamycin (Sirolimus)] | 62.4 | 62.1 | 60.3 | 59.4 | 58.2 | 58.9
45 | O=C1NC(=O)C(c2ccccc2[N+](=O)[O-])=C1Nc1ccc(O)c(Cl)c1 | 111 | 113 | 110 | 105 | 108 | 101
46 | C[C@@H]1CCN(C(=O)CC#N)C[C@@H]1N(C)c1ncnc2[nH]ccc12 | 102 | 104 | 113 | 98.5 | 109 | 107
47 | C[C@]1(O)C[C@@H](c2nc(-c3ccc4ccc(-c5ccccc5)nc4c3)c3c(N)nccn32)C1 [OSI-906 (Linsitinib)] | 104 | 95.1 | 95.7 | 99.4 | 99.3 | 99.7
48 | CN[C@@H](C)C(=O)N[C@H]1CN(C(=O)CC(C)C)CC[C@H]2CC[C@@H](C(=O)NC(c3ccccc3)c3ccccc3)N2C1=O | 106 | 111 | 94.6 | 105 | 94 | 103
